Measured values: the emibetuzumab library of Makowski et al. (2022)
Some of the results follow. The hit rate among all sequences tested is not known here.

B1: VH:VL chains; a variant is named by its letters at X, in order (parent)
chain 1: QVQLVQSGAEVKKPGASVKVSCKASGYTFTDYXMHWVRQAPGQGLEWMGXVNPNXXXTTYNQKFEGRVTMTTDTSTSTAYMELRSLRSDDTAVYYCARXNXLDXWGQGTTVTVSS
chain 2: DIQMTQSPSSLSASVGDRVTITCSVSSSVSSIYLHWYQQKPGKAPKLLIYSTSNLASGVPSRFSGSGSGTDFTLTISSLQPEDFATYYCQVYSGYPLTFGGGTKVEIK

Variants of: B1
Assay: yeast display scFab, FACS + sequencing
Conditions: with MET
Outline: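 Heavy-chain CDR mutant scFab yeast surface library, enriched by two magnetic rounds on HGFR-Fc-coated Protein A beads and then by FACS. Cells were labelled with 1 nM HGFR-Fc in PBSB with 1% milk and anti-Myc for 3 h at room temperature, and the top 50% antigen-positive cells were gated. Round-3 sorted and input populations were deep sequenced in two replicates. Antigen binding call: positive if a sequence occurred in both antigen-positive samples, negative if it occurred only in input.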

Variant | antigen binding call
VTGTGAVV | no binding
VEGTNDVV | no binding
VKRGSAAA | binds
VKRGSAAV | binds
YKRGSAAA | binds
VTTKSAAV | no binding
AKRGSAAV | no binding
YARADAAA | no binding
FKRKAAAA | no binding
YTRAGAAA | no binding
VKGRAAVA | no binding
YKRGGAAA | binds
DKEGGAAA | no binding
DAGTGDGV | no binding
DEGRGDGV | no binding
VTGESAAV | no binding
DEARSDGA | no binding
YRRRGSSD | binds
FRREGSSD | no binding
FRRRGSSD | binds
YRRRGYSD | no binding
YRRRGASD | binds
FRTRGSSD | binds
YAGTGDLV | no binding

Variant | antigen binding call
YRTRSSGA | binds
VRTRSFGA | no binding
YRTRSAGA | binds
DETRSAGA | no binding
SGRGNDAV | no binding
YTRGADGV | no binding
YRRGAAAV | binds
YRKGGAAV | binds
ARRGAYGV | no binding
YRTRGYAV | no binding
YARAGYAV | no binding
YRRGGYAV | binds
YRRGGAAV | binds
DARGGAAV | no binding
AEGTSAVF | no binding
DAGGGDGA | no binding
AARADFGV | no binding
ATTKSDGA | no binding
YRTRGSWD | binds
YRTRSSWD | binds
DATRSSWD | no binding
VRTRGSWD | binds
VATRGFWD | no binding
DRGKNDGD | no binding

Variant | antigen binding call
DKEGGDGA | no binding
DREGDAVA | no binding
YRRRSAGA | binds
DREEGAGA | no binding
YRRRSAVA | binds
VTGGDDGA | no binding
VEGADAVA chain 1 G106S | no binding
AGGGNSGV | no binding
VKGRGSWS | binds
VKGKSSWS | no binding
YKGRGSWS | binds
VKGRASWS | no binding
SKGRSSWS | no binding
YKGEDDVY | no binding
YKGGSAGY | binds
YEGGGDVY | no binding
YKGGSDVY | binds
YKGGSAWY | binds
VKGGAAVY | no binding
YKGTDAWY | no binding
VKGTDAWY | no binding
DEKEGDAA | no binding
YRGGAAWD | binds
YAGGAYLY | no binding

Variant | antigen binding call
YRGGAAWY | binds
YEGGADVD | no binding
YRARGDLD | binds
YRRRGFVD | binds
YTGTSDLD | no binding
YRRRGSVD | binds
YRRRGSLD | binds
YRRRGFGD | no binding
DGARNSGV | no binding
FAGRAAWA | no binding
SETTDDVA | no binding
AGGGNDVY | no binding
YRRRGYVD | no binding
YTERGDVD | no binding
DARRGSGD | no binding
YRRRGAVD | binds
YARADSLD | no binding
YRRRSSVD | binds
YARRGSLD | binds
YRRRGDVD | binds
SEGTGDWV | no binding
VEEEGDSA | no binding
VETEGDVA | no binding
YRRRGDLD | binds

Variant | antigen binding call
YRRRGSWD | binds
YRREGSLD | binds
AEARSDGA | no binding
SEGRGAWY | binds
SRGRGAWY | binds
SEGRGDVY | no binding
AEGRGAVY | no binding
VETGNDGV | no binding
ATRGADAV | no binding
YRGGGVVD | binds
YRGRGFVD | binds
YAGRGVVD | no binding
YRGRDFVD | no binding
YREGDFVD | no binding
YRGRGVVD | binds
YAGTGVVD | no binding
VTGGDSWF | no binding
AGTRSFGY | no binding
FRATSAVD | no binding
FRAGGAVD | binds
FRAGGSVD | binds
FTEEGAVD | no binding
VKARGSVA | binds
VKAGDSGA | no binding

Variant | antigen binding call
VTTKSSVA | no binding
YKARGSGS | binds
SKTKSSAS | no binding
VKEGGDVA | no binding
YKAGGSAS | binds
VKARGSGA | binds
VKKTGSGA | no binding
DKAGGDGS | no binding
VAGGDDGF | no binding
SKTKSDGV | no binding
YKARGAWA | binds
YTERAAWA | no binding
VKARGSLA | binds
YEARNAGA | no binding
YMAEGSGA | no binding
VKEGGSSA | no binding
YKARGAGA | binds
YKARGSGA | binds
VKERGAVA | no binding
SAAGSVWY | no binding
VKEGGDGA | no binding
DEAGDAVV | no binding
SRGRGAWF | binds
SRGRGAGF | binds

Variant | antigen binding call
SAGRGFGF | no binding
YKRKSASD | binds
YKAGDSSD | binds
YARADSSD | no binding
YKAGGYSD | no binding
YKRGSSSD | binds
AKAADSSD | no binding
AKTGDSSD | no binding
VKRGSSSD | binds
AKGKASSD | no binding
VAEKGDVF | no binding
VTGEDDWV | no binding
DREGDDAV | no binding
SEARSDSF | no binding
YKRGSASD | binds
AKAGGASD | no binding
YKRRDASD | no binding
DTTGSDAV | no binding
VAGTDDWV | no binding
YRRRGFAV | binds
YRRGGFVV | binds
YRAGGFVV | binds
YRRRGFVV | binds
YRATDFVV | no binding

Variant | antigen binding call
YTATGFAV | no binding
ATAGSASD | no binding
DRGGDDWV | no binding
STGTSDLY | no binding
AATTDSGD | no binding
SAREGDAV | no binding
YTRGADLA | no binding
YTRGADGS | no binding
YRRGASSS | binds
YTRGASSS | binds
AETKGSLA | no binding
SAAGGAAV chain 1 L45S | no binding
DAEEDAGY | no binding
FGRGTSGD | no binding
FRRGDALD | binds
FTGEAAGD | no binding
FKRGDAGD | binds
FAARSYGD | no binding
FRRGDAGD | binds
FGRRTYGD | binds
VKKEDAGD | no binding
FKTKSAGD | no binding
STAEDDWV | no binding
VTAGDDAV | no binding

Variant | antigen binding call
AARADDVA | no binding
VRTRGAVD | binds
YRTRGAVD | binds
VTTGGAVD | no binding
YKTRGAGD chain 1 Q43R | binds
YRTRGASD | binds
VTTRGAVA | no binding
DTTKGDGS | no binding
VEKGGDGV | no binding
YRTRGAGD | binds
DATRGAGD | no binding
SKAGDAWD | no binding
FEETDAGD | no binding
SKAKGAWS | binds
SETKGDWD | no binding
SKRETAWS | binds
SKAKGAWD | binds
FEARDYWD | binds
DKAKGDGS | no binding
SEARSDWD | no binding
